Assay results from PubChem BioAssay AID1851 (National Center for Advancing Translational Sciences (NCATS), 2009).
About 5,700 (36%) of roughly 16,000 compounds were called active. Inconclusive results (about 24%) are left out. This is one part of the list. Values without a mark were called inactive. Calls follow the shape of the dose curve; as a rule, active = well fitted curve in the direction sought with a large enough effect; inconclusive = small, poorly fitted or top-dose-only effect, or effect the other way; inactive = no such curve, though single readings can be large or run the other way.

The compounds below were run against Cytochrome P450 1A2 (Homo sapiens) (UniProt P05177) (assay: Cytochrome panel assay with activity outcomes). Details: recombinant CYP, pro-luciferin dealkylation, luminescence, p450-cyp1a2; series mostly up to 57.1 µM.
% is scaled to controls: 0 for no effect and ±100 for the full control effect.

Cytochrome P450 1A2 (Homo sapiens), sequence (P05177 whole entry, looked up): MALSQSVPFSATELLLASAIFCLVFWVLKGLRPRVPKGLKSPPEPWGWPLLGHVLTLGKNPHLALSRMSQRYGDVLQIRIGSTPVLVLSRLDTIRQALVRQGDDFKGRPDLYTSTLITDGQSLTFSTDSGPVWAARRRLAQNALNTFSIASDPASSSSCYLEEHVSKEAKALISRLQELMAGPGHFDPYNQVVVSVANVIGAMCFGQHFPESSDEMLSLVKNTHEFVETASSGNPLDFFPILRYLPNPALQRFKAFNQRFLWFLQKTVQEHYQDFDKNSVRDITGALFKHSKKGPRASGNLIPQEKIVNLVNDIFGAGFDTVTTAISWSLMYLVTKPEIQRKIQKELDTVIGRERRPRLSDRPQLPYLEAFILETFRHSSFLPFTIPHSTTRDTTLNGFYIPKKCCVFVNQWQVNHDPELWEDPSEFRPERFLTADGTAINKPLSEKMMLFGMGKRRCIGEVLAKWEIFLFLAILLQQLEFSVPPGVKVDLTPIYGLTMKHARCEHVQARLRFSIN

| Structure (SMILES) | AC50 | activity, negative = inhibition |
| --- | --- | --- |
| COCCn1c(=O)c(-c2cccs2)nc2cnc(N(C)C)nc21 | 2 µM (active) | – |
| Cn1cccc1C(=O)N1CCC2(CC1)CCN(c1ncccn1)CC2 | inactive | – |
| COc1cccc(Cn2c(=O)c(-c3cn(C)c4ccccc34)nc3cncnc32)c1 | 1 µM (active) | – |
| COc1cccc([C@@H]2Oc3ccc(OC)cc3/C(=N/OC[C@@H](O)COCc3ccco3)[C@@H]2O)c1 | – | -3.42% [at 11.4 µM] |
| CCOC(=O)CSC1=C(C#N)C(C)C2=C(CCCC2=O)N1 (stereo unspecified) | 2.51 µM (active) | – |
| O=C(O)CCCCn1ccc(=O)[nH]c1=O | – | -6.18% [at 11.4 µM] |
| C[C@@H]1C[C@@H]2[C@H]3CCC4=CC(=O)C=C[C@]4(C)[C@]3(F)[C@@H](O)C[C@]2(C)[C@@]1(O)C(=O)CO | inactive | – |
| CC(O)(CS(=O)(=O)Cc1ccc(Cl)cc1)C(=O)Nc1cccc(C(F)(F)F)c1 (stereo unspecified) | inactive | – |
| CCCn1cnc2c1c(=O)n(CCCCC(C)=O)c(=O)n2C | 12.6 µM (active) | – |
| COc1ccc(CCNC(=O)CCN2C(=O)C(C)Oc3ccc(C)cc32)cc1OC (stereo unspecified) | inactive | – |
| CC(C)N=c1scc(-c2ccco2)n1/N=C/c1ccc(O)c(O)c1 | 15.8 µM (active) | – |
| CO[C@@H]1COC(=O)C/C=C\[C@@H](C)COC(=O)[C@H](Cc2ccccc2)NC(=O)C/C=C\[C@H]1C | – | 5.59% [at 11.4 µM] |
| CO[C@]1(NC(=O)C2SC(=C(C(N)=O)C(=O)O)S2)C(=O)N2C(C(=O)O)=C(CSc3nnnn3C)CS[C@H]21 (stereo partly specified) | – | -10.6% [at 25.6 µM] |
| Cc1nc(SCC(=O)Nc2ccc(N3CCOCC3)cc2)nc(C)c1C | inactive | – |
| CC(C)(C)n1nc(-c2ccc(Cl)cc2)c2c(N)ncnc21 | 1 µM (active) | – |
| COc1ccc(S(=O)(=O)N(CC(=O)N2CCCC2)Cc2ccccc2)cc1 | inactive | – |
| C[C@@H](C(=O)Nc1ccc2ccccc2c1)[C@@H]1C[C@@]1(C)[C@@H](NC(=O)Oc1ccc(F)cc1)c1ccccc1 | inactive | – |
| CCOc1ccc(-n2cc(C(=O)NCc3ccco3)c3cc(OC)c(OC)cc3c2=O)cc1 | inactive | – |
| Cc1noc(C)c1-c1ccc2ncnc(NCCN3CCOCC3)c2c1 | 15.8 µM (active) | – |
| O=C(O)c1ccc(SSc2ccc(C(=O)O)cn2)nc1 | 3.16 µM (active) | – |
| O=C(NCc1cccnc1)/C(=C/c1ccc(-c2cccc(Cl)c2)o1)S(=O)(=O)c1ccccc1 | 25.1 µM (active) | – |
| O=C1CC(=O)N(CCc2ccc(F)cc2)C(=O)N1 | inactive | – |
| COc1ccc(O[C@H]2C=C[C@@H](c3ccccc3)O[C@H]2COC(=O)CC/C(C)=N\O[C@@H](C)c2cn([C@H]3COC[C@H]3O)nn2)cc1 | – | -4.14% [at 11.4 µM] |
| O=C(Nc1c(C(=O)N2CCCCC2)cnn1-c1ccccc1)c1ccco1 | inactive | – |
| COc1cc(CNCCc2ccccc2)ccc1OCC(=O)NC(C)(C)C | inactive | – |
| CC1(C)OC(=O)N(Cc2ccco2)C1(C)O (stereo unspecified) | inactive | – |
